SMILES strings stand for the structures. The source made the active and inactive calls. How the source made its calls: active means hit-call score of the fitted dose curve at least 0.9, where 1 is the maximum; inactive means score below 0.9.

A short description of one assay: CCTE_Mundy_HCI_Cortical_NOG_NeuriteCount: CCTE's Neurite Outgrowth Assay in rat cortical cells for Neurite Count, Mundy Lab (AID 2284212).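 Further: cells fixed about two days after chemical exposure began.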 The procedure, abridged: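 Rat cortical primary cells; compound added 2 h post-plating, 1/10 dilution of working solution. Anti-betaIII-tubulin/AF488 ICC; ArrayScan neurite count vs DMSO.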
For `OC(Cc1ccccc1Cl)(Cn1[nH]cnc1=S)C1(Cl)CC1` (centres undefined), the result was inactive.

For the compound `Cc1cc(C(F)(C(F)(F)F)C(F)(F)F)ccc1NC(=O)c1cccc(I)c1C(=O)NC(C)(C)CS(C)(=O)=O`, the compound was classed as inactive.

Regarding `Cc1ccccc1OP(=O)(Oc1ccccc1C)Oc1ccccc1C`, the AC50 was 19.2 µM (active).

Take `CC(C)[C@@H](Nc1ccc(C(F)(F)F)cc1Cl)C(=O)OC(C#N)c1cccc(Oc2ccccc2)c1` (some centres undefined): the outcome was inactive.

`CS(=O)(=O)c1ccc(C(=O)C2C(=O)CCCC2=O)c(Cl)c1COCC(F)(F)F`: the call was inactive.

For `NC(=O)c1ccc(N)nc1`, the AC50 was 14.5 µM (active).

Consider `CNC(=O)CSP(=O)(OC)OC`, for which the call was inactive.

On to `CC1(C)[C@H](C(=O)O[C@H](C#N)c2cccc(Oc3ccccc3)c2)[C@@H]1/C=C(\Cl)C(F)(F)F`, for which the AC50 was 19.9 µM (active).

`CCOCn1c(-c2ccc(Cl)cc2)c(C#N)c(Br)c1C(F)(F)F`: the AC50 was 23.2 µM (active).

The nature of a further assay: CCTE_Mundy_HCI_Cortical_NOG_NeuriteLength: CCTE's Neurite Outgrowth Assay in rat cortical cells for Neurite Length, Mundy Lab (AID 2284213).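 On AC50: neurites imaged about 48 to 50 h after chemical exposure began.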 The method in brief:
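First, rat primary cortical cells were plated and, 2 h later, given test chemical as a 1/10 dilution. Finally, βIII-tubulin immunostaining enabled automated imaging of neurite length.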
Take `OC(Cc1ccccc1Cl)(Cn1[nH]cnc1=S)C1(Cl)CC1` (centres undefined): the compound was called inactive.

`Cc1cc(C(F)(C(F)(F)F)C(F)(F)F)ccc1NC(=O)c1cccc(I)c1C(=O)NC(C)(C)CS(C)(=O)=O`: the outcome was inactive.

In the case of `Cc1ccccc1OP(=O)(Oc1ccccc1C)Oc1ccccc1C`, the AC50 was 19.6 µM (active).

On to `CC(C)[C@@H](Nc1ccc(C(F)(F)F)cc1Cl)C(=O)OC(C#N)c1cccc(Oc2ccccc2)c1` (some centres undefined), for which the outcome was inactive.

As to `CS(=O)(=O)c1ccc(C(=O)C2C(=O)CCCC2=O)c(Cl)c1COCC(F)(F)F`, the compound was called inactive.

Turning to `NC(=O)c1ccc(N)nc1`, the AC50 was 14 µM (active).

Consider `CNC(=O)CSP(=O)(OC)OC`, for which the compound was classed as inactive.

On to `CC1(C)[C@H](C(=O)O[C@H](C#N)c2cccc(Oc3ccccc3)c2)[C@@H]1/C=C(\Cl)C(F)(F)F`, for which the AC50 is 19.5 µM (active).

As to `CCOCn1c(-c2ccc(Cl)cc2)c(C#N)c(Br)c1C(F)(F)F`, the AC50 is 22.4 µM (active).

The nature of a further assay: CCTE_Mundy_HCI_Cortical_Synap_Neur_Matur_NeuriteLength: CCTE's Synaptogenesis and Neurite Maturation Assay in rat cortical cells for Neurite Length, Mundy Lab (AID 2284214). The procedure, abridged: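 Read-out: high-content imaging of MAP2-labelled neurites, with synaptophysin and Hoechst co-stain, in rat cortical cultures fixed at DIV 12. Activity fitted in positive direction relative to DMSO baseline.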
Take `OC(Cc1ccccc1Cl)(Cn1[nH]cnc1=S)C1(Cl)CC1` (centres undefined): the AC50 is 42.7 µM (active).

For the compound `Cc1cc(C(F)(C(F)(F)F)C(F)(F)F)ccc1NC(=O)c1cccc(I)c1C(=O)NC(C)(C)CS(C)(=O)=O`, the compound was classed as inactive.

Regarding `Cc1ccccc1OP(=O)(Oc1ccccc1C)Oc1ccccc1C`, the half-maximal activity concentration (AC50) is 3.54 µM (active).

`CC(C)[C@@H](Nc1ccc(C(F)(F)F)cc1Cl)C(=O)OC(C#N)c1cccc(Oc2ccccc2)c1` (some centres undefined): the compound was classed as inactive.

`CS(=O)(=O)c1ccc(C(=O)C2C(=O)CCCC2=O)c(Cl)c1COCC(F)(F)F`: the compound was called inactive.

As for `NC(=O)c1ccc(N)nc1`, the AC50 is 9.47 µM (active).

For `CNC(=O)CSP(=O)(OC)OC`, the outcome was inactive.

As to `CC1(C)[C@H](C(=O)O[C@H](C#N)c2cccc(Oc3ccccc3)c2)[C@@H]1/C=C(\Cl)C(F)(F)F`, the AC50 is 2.35 µM (active).

`CCOCn1c(-c2ccc(Cl)cc2)c(C#N)c(Br)c1C(F)(F)F`: the AC50 is 15.5 µM (active).

Another assay in a line: CCTE_Mundy_HCI_Cortical_Synap_Neur_Matur_NeuriteSpotCountPerNeuron: CCTE's Synaptogenesis and Neurite Maturation Assay in rat cortical cells for Neurite Spot Count per Neuron Count, Mundy Lab (AID 2284215). The procedure, abridged: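 Rat primary cortical cells received AraC at DIV 5, then chemicals with a media change at DIV 7, and were fixed at DIV 12. Synaptophysin puncta on MAP2-stained neurites per neuron were counted by high-content imaging, fitted relative to DMSO.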
Turning to `OC(Cc1ccccc1Cl)(Cn1[nH]cnc1=S)C1(Cl)CC1` (centres undefined), the AC50 is 50 µM (active).

`Cc1cc(C(F)(C(F)(F)F)C(F)(F)F)ccc1NC(=O)c1cccc(I)c1C(=O)NC(C)(C)CS(C)(=O)=O`: the compound was classed as inactive.

As for `Cc1ccccc1OP(=O)(Oc1ccccc1C)Oc1ccccc1C`, the AC50 is 3.81 µM (active).

In the case of `CC(C)[C@@H](Nc1ccc(C(F)(F)F)cc1Cl)C(=O)OC(C#N)c1cccc(Oc2ccccc2)c1` (some centres undefined), the AC50 was 4.59 µM (active).

As for `CS(=O)(=O)c1ccc(C(=O)C2C(=O)CCCC2=O)c(Cl)c1COCC(F)(F)F`, the call was inactive.

For `NC(=O)c1ccc(N)nc1`, the AC50 was 9.32 µM (active).

As for `CNC(=O)CSP(=O)(OC)OC`, the compound was classed as inactive.

Regarding `CC1(C)[C@H](C(=O)O[C@H](C#N)c2cccc(Oc3ccccc3)c2)[C@@H]1/C=C(\Cl)C(F)(F)F`, the concentration at half-maximal activity (AC50) is 2.16 µM (active).

Regarding `CCOCn1c(-c2ccc(Cl)cc2)c(C#N)c(Br)c1C(F)(F)F`, the AC50 was 13.5 µM (active).

A further assay can be described thus: CCTE_Mundy_HCI_Cortical_Synap_Neur_Matur_SynapseCount: CCTE's Synaptogenesis and Neurite Maturation Assay in rat cortical cells for Synapse Count, Mundy Lab (AID 2284218). The procedure, abridged: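 Read-out: synapse number per neuron, automated high-content imaging of fixed cells immunostained for MAP2 and synaptophysin plus Hoechst nuclei. Rat primary cortical cultures, AraC at DIV 5, chemical dosing DIV 7–12. Positive-direction fit relative to DMSO.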
On to `OC(Cc1ccccc1Cl)(Cn1[nH]cnc1=S)C1(Cl)CC1` (centres undefined), for which the AC50 is 50 µM (active).

As to `Cc1cc(C(F)(C(F)(F)F)C(F)(F)F)ccc1NC(=O)c1cccc(I)c1C(=O)NC(C)(C)CS(C)(=O)=O`, the compound was called inactive.

For the compound `Cc1ccccc1OP(=O)(Oc1ccccc1C)Oc1ccccc1C`, the AC50 was 3.85 µM (active).

In the case of `CC(C)[C@@H](Nc1ccc(C(F)(F)F)cc1Cl)C(=O)OC(C#N)c1cccc(Oc2ccccc2)c1` (some centres undefined), the outcome was inactive.

Take `CS(=O)(=O)c1ccc(C(=O)C2C(=O)CCCC2=O)c(Cl)c1COCC(F)(F)F`: the compound was called inactive.

As for `NC(=O)c1ccc(N)nc1`, the AC50 is 9.12 µM (active).

Consider `CNC(=O)CSP(=O)(OC)OC`, for which the call was inactive.

Regarding `CC1(C)[C@H](C(=O)O[C@H](C#N)c2cccc(Oc3ccccc3)c2)[C@@H]1/C=C(\Cl)C(F)(F)F`, the AC50 was 2.13 µM (active).

Take `CCOCn1c(-c2ccc(Cl)cc2)c(C#N)c(Br)c1C(F)(F)F`: the AC50 was 13.5 µM (active).

Another assay can be described thus: CCTE_Mundy_HCI_Cortical_Synap_Neur_Matur_NeuriteCount: CCTE's Synaptogenesis and Neurite Maturation Assay in rat cortical cells for Neurite Count, Mundy Lab (AID 2284222).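 On outcome: exposure from day 7 to day 12 in vitro with readout at day 12.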 The procedure, abridged:
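Rat primary cortical cells; AraC added at DIV 5, chemicals dosed with media change at DIV 7 through DIV 12. MAP2/synaptophysin/Hoechst immunostaining, high-content imaging of neurite number; fitted relative to DMSO.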
As to `OC(Cc1ccccc1Cl)(Cn1[nH]cnc1=S)C1(Cl)CC1` (centres undefined), the AC50 is 50 µM (active).

Consider `Cc1cc(C(F)(C(F)(F)F)C(F)(F)F)ccc1NC(=O)c1cccc(I)c1C(=O)NC(C)(C)CS(C)(=O)=O`, for which the outcome was inactive.

For `Cc1ccccc1OP(=O)(Oc1ccccc1C)Oc1ccccc1C`, the compound was called inactive.

Turning to `CC(C)[C@@H](Nc1ccc(C(F)(F)F)cc1Cl)C(=O)OC(C#N)c1cccc(Oc2ccccc2)c1` (some centres undefined), the call was inactive.

For `CS(=O)(=O)c1ccc(C(=O)C2C(=O)CCCC2=O)c(Cl)c1COCC(F)(F)F`, the compound was classed as inactive.

Consider `NC(=O)c1ccc(N)nc1`, for which the AC50 is 18.7 µM (active).

For `CNC(=O)CSP(=O)(OC)OC`, the result was inactive.

`CC1(C)[C@H](C(=O)O[C@H](C#N)c2cccc(Oc3ccccc3)c2)[C@@H]1/C=C(\Cl)C(F)(F)F`: the AC50 is 3.48 µM (active).

Consider `CCOCn1c(-c2ccc(Cl)cc2)c(C#N)c(Br)c1C(F)(F)F`, for which the AC50 was 16.4 µM (active).

The record behind these values is PubChem BioAssay (EPA / NIEHS).
